Measured values reported in PubChem BioAssay (EPA / NIEHS).
Calls of active or inactive are those of the source. How the source made its calls: active means hit-call score of the fitted dose curve at least 0.9, where 1 is the maximum; inactive means score below 0.9.

Read-out: Tumor necrosis factor (Homo sapiens) (UniProt P01375)
Experiment: BSK_LPS_TNFa: BioMAP Diversity Plus: LPS Assay for Tumour Necrosis Factor alpha (TNFa) Biomarker Activity (AID 2283085);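 on AC50: TNFa protein level quantified by ELISA in the co-culture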
Settings: primary human HUVEC with PBMC; actives raise or lower the signal
Summary of the method: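 Human umbilical vein endothelial cells co-cultured with PBMC and stimulated with LPS. TNFa was measured by ELISA 24 h after chemical dosing, fitted bidirectionally relative to DMSO.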

Sequence of Tumor necrosis factor (Homo sapiens) (P01375 whole entry, looked up): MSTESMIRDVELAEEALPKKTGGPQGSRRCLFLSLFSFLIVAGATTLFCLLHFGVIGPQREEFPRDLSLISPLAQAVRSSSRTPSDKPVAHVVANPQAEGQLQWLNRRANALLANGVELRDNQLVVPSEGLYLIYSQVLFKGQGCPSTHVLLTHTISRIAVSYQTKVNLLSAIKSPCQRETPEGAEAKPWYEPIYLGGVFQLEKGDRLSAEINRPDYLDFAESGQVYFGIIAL

**Q.** With `On1ccccc1=S` as the compound, how does the outcome read?
**A.** inactive

**Q.** How did the outcome turn out when `Cn1c(=O)c2c(ncn2C)n(C)c1=O` was run?
**A.** inactive

**Q.** How did the outcome turn out when `CC(=O)c1ccc2c(c1)[C@H](NC(=O)c1ccc(F)cc1)[C@@H](O)C(C)(C)O2` was run?
**A.** inactive

**Q.** `COCCOCCOCCOC` was tested. Which outcome did it give?
**A.** inactive

**Q.** With `O=c1[nH]c2ccc(S(=O)CCN3CCC(Cc4ccc(F)cc4)CC3)cc2o1` (stereo not drawn) as the compound, how does the outcome read?
**A.** inactive

**Q.** With `CCCN(C1CCN(C(=O)C2CCNCC2)CC1)[C@@H]1CCc2ccc(OC)cc2C1` as the compound, how does the outcome read?
**A.** inactive

**Q.** With `C1=CCCC=CCCC=CCC1` as the compound, how does the outcome read?
**A.** inactive

**Q.** For `CC(C)CC(C)(O)C#CC(C)(O)CC(C)C` (stereo not drawn), which outcome is on record?
**A.** inactive

**Q.** Which outcome does the source give for `O=C1CCC(N2C(=O)c3ccccc3C2=O)C(=O)N1` (stereo not drawn) here?
**A.** inactive

**Q.** Which outcome does the source give for `CC/C(=C\C(=N/O)C(N)=O)C(C)[N+](=O)[O-]` (stereo not drawn) here?
**A.** inactive

**Q.** `CC(O)CN(CCN(CC(C)O)CC(C)O)CC(C)O` (stereo not drawn) was tested. Which outcome did it give?
**A.** inactive

**Q.** `C[C@](N)(Cc1ccc(O)c(O)c1)C(=O)O` was tested. Which outcome did it give?
**A.** inactive

**Q.** How did the outcome turn out when `CCOC(=O)c1ccc(C2CCC(NC[C@H](O)COc3ccc(O)c(NS(C)(=O)=O)c3)CC2)cc1` (stereo partly drawn) was run?
**A.** inactive

**Q.** `CC[C@H]1OC(=O)[C@H](C)[C@@H](O[C@H]2C[C@@](C)(OC)[C@@H](O)[C@H](C)O2)[C@H](C)[C@@H](O[C@@H]2O[C@H](C)C[C@H](N(C)C)[C@H]2O)[C@](C)(O)C[C@@H](C)C(=O)[C@H](C)[C@@H](O)[C@]1(C)O` was tested. Which outcome did it give?
**A.** inactive

**Q.** `CCn1nc(Cc2ccccc2)cc1C1CCN(C[C@H]2C[C@H](N(C)[C@@H](C(=O)O)C(C)C)C[C@@H]2c2cccc(F)c2)CC1` was tested. Which outcome did it give?
**A.** inactive

**Q.** With `O=P(OC(CCl)CCl)(OC(CCl)CCl)OC(CCl)CCl` as the compound, how does the outcome read?
**A.** inactive

**Q.** How did the outcome turn out when `O=C(O)c1cc(N=Nc2ccc(S(=O)(=O)Nc3ccccn3)cc2)ccc1O` was run?
**A.** inactive

**Q.** Which AC50 does the source give for `Oc1ccc2c(c1)-c1ccccc1C2` here?
**A.** 0.334 µM (active)

**Q.** With `CCCCCCCCCCCCc1ccccc1` as the compound, how does the outcome read?
**A.** inactive

**Q.** For `CCCC(=O)OCC`, which outcome is on record?
**A.** inactive

**Q.** With `CC[C@H](C)C(=O)O[C@H]1C[C@@H](C)C=C2C=C[C@H](C)[C@H](CC[C@@H]3C[C@@H](O)CC(=O)O3)[C@H]21` as the compound, how does the AC50 read?
**A.** 33.5 µM (active)

**Q.** `NC(=O)NO` was tested. Which outcome did it give?
**A.** inactive

**Q.** With `COCCOc1cc2cc(C(=O)NC3CCN(C(C)C)CC3)n(CC(=O)Nc3ccc(Cl)cn3)c2cn1` as the compound, how does the outcome read?
**A.** inactive

**Q.** With `COc1ccc(-n2nc(C(F)F)cc2-c2ccc(S(C)=O)cc2)cc1` (stereo not drawn) as the compound, how does the AC50 read?
**A.** 2.57 µM (active)

**Q.** For `CC(C)(O)c1coc(S(=O)(=O)NC(=O)Nc2c3c(cc4c2CCC4)CCC3)c1`, which AC50 is on record?
**A.** 0.405 µM (active)

**Q.** For `CCNc1ccccc1`, which outcome is on record?
**A.** inactive

**Q.** `CC(C)CCCCCCOC(=O)c1ccc(C(=O)OCCCCCCC(C)C)c(C(=O)OCCCCCCC(C)C)c1` was tested. Which outcome did it give?
**A.** inactive

**Q.** `CCCCC(CC)COC(=O)CCCCCCCCC(=O)OCC(CC)CCCC` (stereo not drawn) was tested. Which outcome did it give?
**A.** inactive

**Q.** For `Cn1c(=O)cc(Oc2ccc(F)cc2F)c2cnc(NCC(C)(C)O)nc21`, which AC50 is on record?
**A.** 5.06 µM (active)

Read-out: Vascular cell adhesion molecule 1 (VCAM1), VCAM1 (gene 7412)
Experiment: BSK_LPS_VCAM1: BioMAP Diversity Plus: LPS Assay for Vascular cell adhesion molecule 1 (VCAM1) Biomarker Activity (AID 2283086)
Settings: primary human HUVEC with PBMC; actives raise or lower the signal
Summary of the method: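 Human umbilical vein endothelial cells co-cultured with PBMC and stimulated with LPS; VCAM-1 measured by ELISA 24 h after dosing. Bidirectional curve fitting against DMSO baseline; cytotoxicity tracked in parallel by SRB total-protein staining.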

**Q.** For `On1ccccc1=S`, which AC50 is on record?
**A.** 19.8 µM (active)

**Q.** How did the outcome turn out when `Cn1c(=O)c2c(ncn2C)n(C)c1=O` was run?
**A.** inactive

**Q.** With `CC(=O)c1ccc2c(c1)[C@H](NC(=O)c1ccc(F)cc1)[C@@H](O)C(C)(C)O2` as the compound, how does the outcome read?
**A.** inactive

**Q.** For `COCCOCCOCCOC`, which outcome is on record?
**A.** inactive

**Q.** `O=c1[nH]c2ccc(S(=O)CCN3CCC(Cc4ccc(F)cc4)CC3)cc2o1` (stereo not drawn) was tested. Which outcome did it give?
**A.** inactive

**Q.** Which outcome does the source give for `CCCN(C1CCN(C(=O)C2CCNCC2)CC1)[C@@H]1CCc2ccc(OC)cc2C1` here?
**A.** inactive

**Q.** With `C1=CCCC=CCCC=CCC1` as the compound, how does the outcome read?
**A.** inactive

**Q.** For `CC(C)CC(C)(O)C#CC(C)(O)CC(C)C` (stereo not drawn), which outcome is on record?
**A.** inactive

**Q.** `O=C1CCC(N2C(=O)c3ccccc3C2=O)C(=O)N1` (stereo not drawn) was tested. Which outcome did it give?
**A.** inactive

**Q.** With `CC/C(=C\C(=N/O)C(N)=O)C(C)[N+](=O)[O-]` (stereo not drawn) as the compound, how does the outcome read?
**A.** inactive

**Q.** Which outcome does the source give for `CC(O)CN(CCN(CC(C)O)CC(C)O)CC(C)O` (stereo not drawn) here?
**A.** inactive

**Q.** `C[C@](N)(Cc1ccc(O)c(O)c1)C(=O)O` was tested. Which outcome did it give?
**A.** inactive

**Q.** Which AC50 does the source give for `CCOC(=O)c1ccc(C2CCC(NC[C@H](O)COc3ccc(O)c(NS(C)(=O)=O)c3)CC2)cc1` (stereo partly drawn) here?
**A.** 28.1 µM (active)

**Q.** For `CC[C@H]1OC(=O)[C@H](C)[C@@H](O[C@H]2C[C@@](C)(OC)[C@@H](O)[C@H](C)O2)[C@H](C)[C@@H](O[C@@H]2O[C@H](C)C[C@H](N(C)C)[C@H]2O)[C@](C)(O)C[C@@H](C)C(=O)[C@H](C)[C@@H](O)[C@]1(C)O`, which outcome is on record?
**A.** inactive

**Q.** With `CCn1nc(Cc2ccccc2)cc1C1CCN(C[C@H]2C[C@H](N(C)[C@@H](C(=O)O)C(C)C)C[C@@H]2c2cccc(F)c2)CC1` as the compound, how does the outcome read?
**A.** inactive

**Q.** Which outcome does the source give for `O=P(OC(CCl)CCl)(OC(CCl)CCl)OC(CCl)CCl` here?
**A.** inactive

**Q.** How did the outcome turn out when `O=C(O)c1cc(N=Nc2ccc(S(=O)(=O)Nc3ccccn3)cc2)ccc1O` was run?
**A.** inactive

**Q.** For `Oc1ccc2c(c1)-c1ccccc1C2`, which outcome is on record?
**A.** inactive

**Q.** How did the outcome turn out when `CCCCCCCCCCCCc1ccccc1` was run?
**A.** inactive

**Q.** Which outcome does the source give for `CCCC(=O)OCC` here?
**A.** inactive

**Q.** Which AC50 does the source give for `CC[C@H](C)C(=O)O[C@H]1C[C@@H](C)C=C2C=C[C@H](C)[C@H](CC[C@@H]3C[C@@H](O)CC(=O)O3)[C@H]21` here?
**A.** 30.8 µM (active)

**Q.** With `NC(=O)NO` as the compound, how does the outcome read?
**A.** inactive

**Q.** `COCCOc1cc2cc(C(=O)NC3CCN(C(C)C)CC3)n(CC(=O)Nc3ccc(Cl)cn3)c2cn1` was tested. Which outcome did it give?
**A.** inactive

**Q.** `COc1ccc(-n2nc(C(F)F)cc2-c2ccc(S(C)=O)cc2)cc1` (stereo not drawn) was tested. Which outcome did it give?
**A.** inactive

**Q.** With `CC(C)(O)c1coc(S(=O)(=O)NC(=O)Nc2c3c(cc4c2CCC4)CCC3)c1` as the compound, how does the outcome read?
**A.** inactive

**Q.** With `CCNc1ccccc1` as the compound, how does the outcome read?
**A.** inactive

**Q.** `CC(C)CCCCCCOC(=O)c1ccc(C(=O)OCCCCCCC(C)C)c(C(=O)OCCCCCCC(C)C)c1` was tested. Which outcome did it give?
**A.** inactive

**Q.** For `CCCCC(CC)COC(=O)CCCCCCCCC(=O)OCC(CC)CCCC` (stereo not drawn), which outcome is on record?
**A.** inactive

**Q.** For `Cn1c(=O)cc(Oc2ccc(F)cc2F)c2cnc(NCC(C)(C)O)nc21`, which outcome is on record?
**A.** inactive
